# Test results as given in PubChem BioAssay (NCI).
# Compounds without any hit were thinned out: in the full panel of roughly 83,000, 20% have a hit.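 Plates (96-well) were seeded with cells, treated with compound at one concentration, and incubated for 48 hours before percent growth was determined.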 Active and inactive are the calls of the source. How the source made its calls: active means growth percent below 10; inactive means the rest.
# Test system: U251 CNS
# Assay: NCI-60 one-dose screen, 48 h (100 = growth as untreated, 0 = no growth, -100 = all killed)
# Details: 10 µM
row,Structure (SMILES),growth
1,COc1cccc(O)c1O,65.1% (inactive)
2,CC(=O)/C(Cc1ccccc1)=N/O,94.9% (inactive)
3,C=CCNC(=O)c1ccc(OC)cc1,101% (inactive)
4,C/C(=N/NC(N)=O)c1ccco1,96.8% (inactive)
5,COCCOC(=O)c1ccc(C(C)C)cc1,98.8% (inactive)
6,C[N+](C)=c1ccc2nc3c(cc(Nc4ccccc4)c4ccccc43)oc-2c1,23.4% (inactive)
7,Cc1cccc(CO)c1,94.5% (inactive)
8,Nc1nc(N)c(N=Nc2ccc(C(=O)O)cc2)c(N)n1,103% (inactive)
9,COCCOCCCl,105% (inactive)
10,Nc1ncnc2[nH]ncc12,42.8% (inactive)
11,O=[N+]([O-])c1ccc(-c2ncc(-c3ccc(Br)cc3)o2)cc1,95.8% (inactive)
12,CCOC(=O)CSc1c([N+](=O)[O-])ncn1C,97.9% (inactive)
13,CC(C)(O)C#CC#CC(C)(C)O,98% (inactive)
14,COc1cc(C2NC(=O)C(C#N)=C(Nc3cccc(C)c3)S2)ccc1O (stereo not drawn),103% (inactive)
15,CCOC(=O)Nc1nn[nH]n1,115% (inactive)
16,O=C(NN=C1CCCCC1)C(=O)NN=C1CCCCC1,107% (inactive)
17,O=C(CCl)Nc1ccc2c(c1)C(=O)c1ccc(NC(=O)CCl)cc1C2=O,-89.3% (active)
18,CCCCOC(=O)c1ccc(C(C)C)cc1,93.8% (inactive)
19,O=C(NC1CCCCC1)OCc1c(COC(=O)NC2CCCCC2)c(-c2ccc(Cl)c(Cl)c2)n2c1CCC2,29.4% (inactive)

row,Structure (SMILES),growth
1,N#CCCN(CCCN1CCOCC1)CN1C(=O)c2ccccc2C1=O,100% (inactive)
2,Cc1ccccc1N=C(c1ccccc1)C1C(=O)c2ccccc2C1=O,87.7% (inactive)
3,O=c1[nH]cc(Cl)cc1O,88.6% (inactive)
4,CC(C)OC(C(=O)O)c1ccccc1 (stereo not drawn),111% (inactive)
5,CCCOC(=O)C(O)c1ccccc1 (stereo not drawn),115% (inactive)
6,COc1ccccc1NC(=O)c1cc2cc(Br)ccc2cc1O,8.67% (active)
7,OCCN1CCOCC1,108% (inactive)
8,OCC1OC(OC2C(O)C(CO)OC2(CO)OC2OC(CO)C(O)C(O)C2O)C(O)C(O)C1O (stereo not drawn),109% (inactive)
9,Cc1ccc(Cl)cc1NC(=O)N(C)CCO,102% (inactive)
10,CCOC(=O)C(O)C(O)C(=O)OCC (stereo not drawn),102% (inactive)
11,O=c1cc(-c2ccccc2)nc2cc(-c3ccco3)[nH]n12,90.5% (inactive)
12,S=c1[nH]ccn1-c1ccccc1Cl,99.2% (inactive)
13,C[N+](C)(C)C(=O)c1ccccc1,107% (inactive)
14,CCc1ccc(/C(C#N)=C/C=C/c2ccccc2)cc1,21.3% (inactive)
15,O=C(O)c1ccnc(Br)c1,100% (inactive)
16,S=c1nn[nH]c2ccccc12,103% (inactive)
17,O=[N+]([O-])c1ccc(CO)cc1,105% (inactive)
18,O=C1C=C(O)C(=O)C=C1O,104% (inactive)
19,C#Cc1cccc(NC(=O)c2ccc(Cl)cc2Cl)c1,91.3% (inactive)
